# Measurements from PubChem BioAssay AID1159580 (chemical genetic matrix, 2015).
# Among all 5,500 compounds or so, about 2,000 (36%) were called active. Inconclusive results (about 18%) are left out. Some of the results follow. A number with no mark means an inactive call. No stated cut-off is given here; in the data, active means normalized growth mostly below about 0.91 (no sharp cut-off); inconclusive means no clear call, values can overlap the other calls; inactive means mostly above about 0.92.
# Assay: chemical genetic growth profiling, strain panel (AID 1159580);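 further: tested at 20 µM; growth read once vehicle control cultures reached saturation at 30 °C; 1 = growth at the plate median or of vehicle wells; lower values mean less growth of the strain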
# Conditions: growth OD
compound,measurement,setting,value
CC(=O)OC[C@@]1(O)C[C@@]23CCC4c5ccoc5CC[C@]4(C)C2CC[C@@H]1C3 (some centres not stated),normalized growth,"S. cerevisiae deletion strains, locus YJR075W, strain HOC1, hits give low values",1.01
same,normalized growth,"S. cerevisiae deletion strains, locus YKL009W, strain mrt4, hits give low values",0.868 (active)
same,normalized growth,"S. cerevisiae deletion strains, locus YKL068W, hits give low values",0.969
same,normalized growth,"S. cerevisiae deletion strains, locus YKL085W, strain MDH1 (second series), hits give low values",0.967
same,normalized growth,"S. cerevisiae deletion strains, locus YKL085W, strain MDH1, hits give low values",0.967
same,normalized growth,"S. cerevisiae deletion strains, locus YKL160W, strain elf1, hits give low values",0.978
same,normalized growth,"S. cerevisiae deletion strains, locus YKL190W, strain CNB1, hits give low values",0.986
same,normalized growth,"S. cerevisiae deletion strains, locus YKR001C, strain vps1, hits give low values",0.942
same,normalized growth,"S. cerevisiae deletion strains, locus YKR026C, strain gcn3, hits give low values",1.01
same,normalized growth,"S. cerevisiae deletion strains, locus YKR091W, strain srl3, hits give low values",1
same,normalized growth,"S. cerevisiae deletion strains, locus YLL001W, strain dnm1, hits give low values",0.974
same,normalized growth,"S. cerevisiae deletion strains, locus YLL026W, hits give low values",1.02
same,normalized growth,"S. cerevisiae deletion strains, locus YLL041C, strain sdh2, hits give low values",1.02
same,normalized growth,"S. cerevisiae deletion strains, locus YLR027C, strain aat2, hits give low values",1.01
same,normalized growth,"S. cerevisiae deletion strains, locus YLR039C, strain RIC1, hits give low values",0.661 (active)
same,normalized growth,"S. cerevisiae deletion strains, locus YLR058C, strain SHM2, hits give low values",0.973
same,normalized growth,"S. cerevisiae deletion strains, locus YLR102C, strain apc9, hits give low values",0.973
same,normalized growth,"S. cerevisiae deletion strains, locus YLR113W, strain HOG1, hits give low values",0.901
same,normalized growth,"S. cerevisiae deletion strains, locus YLR221C, strain rsa3, hits give low values",0.968
same,normalized growth,"S. cerevisiae deletion strains, locus YLR258W, strain gsy2, hits give low values",0.99
same,normalized growth,"S. cerevisiae deletion strains, locus YLR262C, strain YPT6 (second series), hits give low values",0.817 (active)
same,normalized growth,"S. cerevisiae deletion strains, locus YLR262C, strain YPT6, hits give low values",0.624
same,normalized growth,"S. cerevisiae deletion strains, locus YLR268W, strain sec22, hits give low values",0.987
same,normalized growth,"S. cerevisiae deletion strains, locus YLR320W, strain mms22, hits give low values",0.945
same,normalized growth,"S. cerevisiae deletion strains, locus YLR330W, strain CHS5, hits give low values",0.969
same,normalized growth,"S. cerevisiae deletion strains, locus YLR342W, strain FKS1 (second series), hits give low values",0.775 (active)
same,normalized growth,"S. cerevisiae deletion strains, locus YLR342W, strain FKS1, hits give low values",1.01
same,normalized growth,"S. cerevisiae deletion strains, locus YLR357W, strain rsc2, hits give low values",0.963
same,normalized growth,"S. cerevisiae deletion strains, locus YLR370C, strain arc18, hits give low values",1
same,normalized growth,"S. cerevisiae deletion strains, locus YLR371W, strain rom2, hits give low values",0.96
same,normalized growth,"S. cerevisiae deletion strains, locus YLR384C, strain iki3, hits give low values",1.03
same,normalized growth,"S. cerevisiae deletion strains, locus YLR418C, strain cdc73, hits give low values",0.983
same,normalized growth,"S. cerevisiae deletion strains, locus YML016C, strain PPZ1, hits give low values",0.978
same,normalized growth,"S. cerevisiae deletion strains, locus YML032C, strain rad52, hits give low values",0.884 (active)
same,normalized growth,"S. cerevisiae deletion strains, locus YML120C, strain ndi1, hits give low values",1.01
same,normalized growth,"S. cerevisiae deletion strains, locus YML124C, strain tub3, hits give low values",0.98
same,normalized growth,"S. cerevisiae deletion strains, locus YMR058W, strain fet3, hits give low values",0.952
same,normalized growth,"S. cerevisiae deletion strains, locus YMR078C, strain ctf18, hits give low values",0.965
same,normalized growth,"S. cerevisiae deletion strains, locus YMR125W, strain sto1, hits give low values",0.988
same,normalized growth,"S. cerevisiae deletion strains, locus YMR129W, hits give low values",1.02
same,normalized growth,"S. cerevisiae deletion strains, locus YMR205C, strain PFK2, hits give low values",0.981
same,normalized growth,"S. cerevisiae deletion strains, locus YMR223W, strain ubp8, hits give low values",0.905
same,normalized growth,"S. cerevisiae deletion strains, locus YMR231W, strain pep5, hits give low values",1.01
same,normalized growth,"S. cerevisiae deletion strains, locus YMR263W, strain SAP30, hits give low values",0.985
same,normalized growth,"S. cerevisiae deletion strains, locus YMR307W, strain GAS1, hits give low values",0.779
same,normalized growth,"S. cerevisiae deletion strains, locus YNL067W, strain RPL9B, hits give low values",0.963
same,normalized growth,"S. cerevisiae deletion strains, locus YNL071W, strain lat1, hits give low values",0.964
same,normalized growth,"S. cerevisiae deletion strains, locus YNL128W, strain TEP1, hits give low values",0.997
same,normalized growth,"S. cerevisiae deletion strains, locus YNL153C, strain GIM3, hits give low values",0.992
same,normalized growth,"S. cerevisiae deletion strains, locus YNL183C, strain NPR1, hits give low values",0.877
same,normalized growth,"S. cerevisiae deletion strains, locus YNL209W, strain ssb2, hits give low values",1.02
same,normalized growth,"S. cerevisiae deletion strains, locus YNL233W, strain BNI4, hits give low values",0.947
same,normalized growth,"S. cerevisiae deletion strains, locus YNL248C, strain rpa49, hits give low values",0.96
same,normalized growth,"S. cerevisiae deletion strains, locus YNL250W, strain rad50, hits give low values",0.976
same,normalized growth,"S. cerevisiae deletion strains, locus YNL271C, strain bni1, hits give low values",0.975
same,normalized growth,"S. cerevisiae deletion strains, locus YNL298W, strain CLA4, hits give low values",0.891 (active)
same,normalized growth,"S. cerevisiae deletion strains, locus YNL307C, strain MCK1, hits give low values",0.778 (active)
same,normalized growth,"S. cerevisiae deletion strains, locus YNL322C, strain KRE1 (second series), hits give low values",1.03
same,normalized growth,"S. cerevisiae deletion strains, locus YNL322C, strain KRE1, hits give low values",0.997
same,normalized growth,"S. cerevisiae deletion strains, locus YNR049C, strain mso1, hits give low values",1.01
same,normalized growth,"S. cerevisiae deletion strains, locus YNR052C, strain pop2, hits give low values",0.938
same,normalized growth,"S. cerevisiae deletion strains, locus YOL006C, strain TOP1, hits give low values",1.11
same,normalized growth,"S. cerevisiae deletion strains, locus YOL012C, strain htz1",1.41
same,normalized growth,"S. cerevisiae deletion strains, locus YOL147C, strain pex11, hits give low values",0.971
same,normalized growth,"S. cerevisiae deletion strains, locus YOR001W, strain rrp6, hits give low values",0.985
same,normalized growth,"S. cerevisiae deletion strains, locus YOR061W, strain CKA2, hits give low values",0.952
same,normalized growth,"S. cerevisiae deletion strains, locus YOR069W, strain VPS5, hits give low values",0.981
same,normalized growth,"S. cerevisiae deletion strains, locus YOR070C, strain gyp1, hits give low values",1.01
same,normalized growth,"S. cerevisiae deletion strains, locus YOR080W, strain dia2, hits give low values",1.02
same,normalized growth,"S. cerevisiae deletion strains, locus YOR083W, strain WHI5, hits give low values",0.978
same,normalized growth,"S. cerevisiae deletion strains, locus YOR106W, strain vam3, hits give low values",0.998
same,normalized growth,"S. cerevisiae deletion strains, locus YOR136W, strain idh2, hits give low values",0.95
same,normalized growth,"S. cerevisiae deletion strains, locus YOR144C, strain elg1, hits give low values",0.97
same,normalized growth,"S. cerevisiae deletion strains, locus YOR184W, strain ser1, hits give low values",0.69 (active)
same,normalized growth,"S. cerevisiae deletion strains, locus YOR231W, strain MKK1, hits give low values",0.872
same,normalized growth,"S. cerevisiae deletion strains, locus YOR265W, strain rbl2, hits give low values",1.01
same,normalized growth,"S. cerevisiae deletion strains, locus YOR270C, strain vph1, hits give low values",1.21
same,normalized growth,"S. cerevisiae deletion strains, locus YOR290C, strain snf2, hits give low values",0.927
same,normalized growth,"S. cerevisiae deletion strains, locus YOR316C, strain cot1, hits give low values",0.966
same,normalized growth,"S. cerevisiae deletion strains, locus YPL051W, strain arl3, hits give low values",0.967
same,normalized growth,"S. cerevisiae deletion strains, locus YPL055C, strain LGE1, hits give low values",0.954
same,normalized growth,"S. cerevisiae deletion strains, locus YPL078C, strain atp4, hits give low values",0.931
same,normalized growth,"S. cerevisiae deletion strains, locus YPL106C, strain sse1, hits give low values",0.99
same,normalized growth,"S. cerevisiae deletion strains, locus YPL240C, strain hsp82, hits give low values",1.01
same,normalized growth,"S. cerevisiae deletion strains, locus YPL241C, strain CIN2, hits give low values",0.978
same,normalized growth,"S. cerevisiae deletion strains, locus YPL256C, strain CLN2, hits give low values",0.927
same,normalized growth,"S. cerevisiae deletion strains, locus YPR119W, strain clb2, hits give low values",0.967
same,normalized growth,"S. cerevisiae deletion strains, locus YPR141C, strain kar3, hits give low values",0.989
same,normalized growth,"S. cerevisiae deletion strains, locus YPR163C, strain tif3, hits give low values",0.962
same,normalized growth,"S. cerevisiae deletion strains, locus YPR167C, strain met16, hits give low values",0.978
same,normalized growth,"S. cerevisiae deletion strains, strain wtn01, hits give low values",0.948
same,normalized growth,"S. cerevisiae strains, strain wild type, hits give low values",0.964
